# Results from PubChem BioAssay AID485273 (Sanford-Burnham Center for Chemical Genomics, 2010).
# Screen size: about 330,000 compounds; about 1,500 (0.45%) were called active. What follows is part of a selection rich in actives, with near analogues and random picks from the rest. Unmarked numbers belong to inactive results. Rule as the data show it: active = inhibition above about 45% (passing the limit was not always enough); inconclusive = no clear call, values can overlap the other calls.
# Biological target: Ubiquitin-conjugating enzyme E2 N (Homo sapiens) (UniProt P61088)
# Assay: blockers of UBC13 ubiquitin chain synthesis – biochemical, TR-FRET, uHTS, primary screen (AID 485273)
# Conditions: UBC13 polyubiquitin chain formation, at 20 µM, active compounds read high
# Sequence of Ubiquitin-conjugating enzyme E2 N (Homo sapiens) (P61088 whole entry, looked up): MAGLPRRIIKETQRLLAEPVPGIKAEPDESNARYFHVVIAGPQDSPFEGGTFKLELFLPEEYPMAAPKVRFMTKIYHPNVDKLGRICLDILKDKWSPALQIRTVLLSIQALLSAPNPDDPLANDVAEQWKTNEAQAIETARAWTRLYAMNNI
row,Compound,inhibition
1,COc1ccc(S(=O)(=O)NNC(=O)Nc2ccc(C)cc2)c(OC)c1,-8.1%
2,NC(N)=N/N=C/c1ccc(OCc2ccc(Cl)cc2Cl)cc1,108% (active)
3,COc1ccccc1NC(=O)CCN1CCN(c2ccc(Cl)cc2)CC1,-6%
4,CCn1c(SCC(=O)Nc2cc(C)c(Cl)cc2OC)nnc1-c1ccco1,4.1%
5,CCn1c(SCc2cc(=O)n3ccsc3n2)nc2ccccc21,3%
6,COc1cccc(CNS(=O)(=O)c2cc3c(cc2C)n(C)c(=O)c(=O)n3C)c1,20%
7,COc1ccc(NC2=CC(=S)NC(C)(C)C2)cc1,-9.8%
8,C[C@@H](CN1CCC[C@H]1CN1C(N)=NC[C@@H]1Cc1ccccc1)N1C[C@@H](Cc2ccccc2)N(CCCC2CCCC2)C1=N,62.2% (active)
9,CCCCCCCC1(C)NC(=O)N(CC(=O)Nc2cc(C)on2)C1=O (stereo not drawn),3.7%
10,CCCC1C(=O)N2C(N(C)C)=Nc3ccc(C)cc3N2C1=O (stereo not drawn),-21%
11,COc1cccc2sc3cc(NCC[C@@H]4CCCN4C)ccc3c(=O)c12,45.1% (active)
12,COc1ccc(N(C(=O)c2snc(C(N)=O)c2N)C(C(=O)NC2CCCC2)c2ccco2)cc1OC (stereo not drawn),80.3% (active)
13,CCOc1ccc(N(C(=O)c2snc(C(N)=O)c2N)C(C(=O)NCC2CCCO2)c2c[nH]c3ccccc23)cc1 (stereo not drawn),89.4% (active)
14,CC(=O)c1ccc(OCCN2CCOCC2)cc1,-16.1%
15,CC(C)C[C@H](CO)Nc1nc(N(C)c2cccc(Cl)c2)c2ncn(C(C)C)c2n1,24.1%
16,COC(=O)C(C)Oc1ccc2c(-c3cccc([N+](=O)[O-])c3)cc(=O)oc2c1 (stereo not drawn),-16.8%
17,COc1ccccc1C(=O)NC(CCSC)C(=O)NNC(=O)c1csc(N2CCOCC2)n1 (stereo not drawn),4.2%
18,COc1ccc(S(=O)(=O)N2CCN(CC(=O)NCC3(N4CCOCC4)CCCCC3)CC2)cc1,-8.4%
19,O=C(COc1ccc(Br)cc1F)NCC1(N2CCCCC2)CCCCC1,-5.1%
20,NC(=O)NC(CC(=O)NNC(=O)c1ccccn1)c1ccc(Cl)cc1 (stereo not drawn),93.2% (active)
21,CCn1cc(C(=O)NCC(=O)NC(C)(C)CO)c(=O)c2cc3c(cc21)OCO3,3.5%
22,COC(=O)CNC(=O)c1cc(-c2ccncc2)nc2ccccc12,-0.6%

row,Compound,inhibition
1,Cc1ccc2c(c1)C(c1ccccc1)N(C(=O)c1ccc(S(=O)(=O)N3CCOCC3)cc1)CC(=O)N2 (stereo not drawn),0.9%
2,O=C(Nc1cccc([N+](=O)[O-])c1)Nn1cnnc1,-5.5%
3,COc1ccc2sc(-c3ccc(S(C)(=O)=O)cc3)c(-c3ccc(C(N)=O)cc3)c2c1,38.5%
4,COc1ccccc1-c1sc2ccccc2c1C#CC1(O)CCCCC1,-2.3%
5,Cc1ccc2c(C)c(C(=O)N3CCC(N4CCC(C(=O)NC5CC5)CC4)CC3)oc2c1,-16.4%
6,O=C(CN1CCSCC1)N/N=C/c1ccc(Cl)cc1,-14.1%
7,CC(C)OCCCNC(=O)CN1C(=O)/C(=C/c2ccccc2F)Oc2ccccc21,1%
8,CC(=O)NCCNC(=O)c1cc(-c2cccc3ccccc23)nc2ccccc12,8.4%
9,CN(C)c1nc(-c2cccnc2)nc(-c2ccc(Cl)cc2)c1C#N,-0.5%
10,C=CCn1c(SCc2ccc(Cl)c(Cl)c2)nnc1C(CO)NC(=O)c1ccc(OC)cc1 (stereo not drawn),15.9%
11,CC[C@@H](C)[C@H](NC(=O)CCc1c(C)c2cc3c4c(oc3c(C)c2oc1=O)CCCC4)C(=O)O,2.9%
12,Cc1ccc(C)c(NC(=O)C(c2ccccc2)N2CCN(CC(=O)NC3CC3)CC2)c1 (stereo not drawn),2.6%
13,COc1cccc(OCc2cc(/C=N/NC(=O)c3nc(Cl)c(Cl)c(N)c3Cl)ccc2OC)c1,-21.4%
14,COc1ccccc1C(=O)N(C1=NC(C)CS1)c1ccc(Cl)cc1 (stereo not drawn),1.5%
15,O=C(COC(=O)c1ccccn1)NNC(=O)c1ccc(Br)cc1,3.1%
16,CC(c1ccco1)N(C(=O)COc1ccccc1[N+](=O)[O-])c1ccccn1 (stereo not drawn),-13.5%
17,CCN(CC(=O)NCc1cccs1)C(=O)c1cccc(S(=O)(=O)Nc2ccccc2OC)c1,49.7% (active)
18,Cc1nonc1C1CCCN1Cc1nc(-c2ccc(F)cc2F)oc1C (stereo not drawn),0.7%
19,CCN(CC)CCNC(=O)CCCCCn1c(=O)[nH]c2cc(C(=O)OC)ccc2c1=O,9.7%
20,CCOCCCNC(=O)C(=O)NCCCOCC,-2.5%
21,O=C(c1ccccc1)N1CCC(CC2CC(c3ccc(Cl)cc3)=NO2)(C(=O)NCC2CCCCC2)CC1 (stereo not drawn),4.7%
